In the library only some 3.8% were active in any assay of this set; here they are far more common.
TGFb SMAD3 inh: inhibitors of TGF-b signaling. Potency, µM (doses to about 46.1 µM), usual class: inhibitors. 410,000 tested, 1.2% active. HepG2 CAGA-GFP TGF-b/SMAD3 reporter, GFP fluorescence, 18 h; TGF-beta stimulated, 500 pg/mL final; further: nearly all actives have a fitted effect of over 65% in size
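Inhibition was scored as loss of TGF-beta-induced (500 pg/mL final, 18 hours, 37 degrees C) GFP in HEPG2 cells carrying a CAGA-GFP reporter, in DMEM with 1% FBS. Well GFP was summed per cell; Activity was normalised to unstimulated and stimulated DMSO wells, then concentration-response fitting.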
A549 viability: counter-screen for Nrf2 inhibitors: cytotoxicity in A549 cells; A549 ARE-Fluc cells, CellTiter-Fluor viability, 18-24 h; Potency, µM (highest dose often 46 µM), most hits filed as inhibitors; 390,000 tested, 0.16% active; AID 504648
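A549 ARE-Fluc cells in 5% FBS OPTI-MEM, 5000 cells/well, rested 2 h then exposed to compounds in concentration-response for 18-24 h at 37 °C. Viability by CellTiter-Fluor fluorescence (Ex 405/Em 525) after 30 min; luciferase luminescence (BugLite, 15 min, RT) read afterwards.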
Nrf2 block: Nrf2 pathway inhibition | A549 ARE-Fluc reporter, luciferase luminescence, 18-24 h | Potency, µM (highest dose often 46 µM), hits mostly inhibitors | 360,000 tested, 2.1% active; further: nearly all actives have a fitted effect of over 60% in size
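Quantitative HTS in A549 cells stably bearing an antioxidant response element-firefly luciferase construct. Inhibition of Nrf2-driven transcription was scored by luminescence after 18-24 h of compound exposure at 37 °C.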
HepG2 tox: kills HepG2 cells in TGF-b inhibitor counter-screen; HepG2 CAGA-GFP viability, ATP luminescence, 18 h; Potency, µM (titrated, usually from 46.1 µM), actives largely listed as cytotoxic; 410,000 tested, 0.76% active
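CellTiter-Glo luminescence gave cytotoxicity after 18 hours at 37 degrees C. The cells were HepG2 CAGA-GFP in 1% FBS DMEM, stimulated with 500 pg/mL TGF-beta after compound addition. %Activity was normalised to no-cell wells (complete cell-killing) and DMSO (no toxicity), and curves were fitted and classified.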
ATXN2 expr inh: inhibitors of ATXN2 expression | HEK-293 ATXN2-luciferase reporter, luminescence, 24 h | Potency, µM (titrated, usually from 57 µM), most hits filed as inhibitors | 360,000 tested, 0.72% active | AID 1745845; further: nearly all actives have a fitted effect of over 55% in size
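qHTS (up to 57 uM final) was run with 24 h compound exposure of reporter cells at 37 °C. Each well was multiplexed: SteadyGlo luminescence measured ATXN2-luciferase expression after a fluorogenic Gly-Phe-AFC viability readout (25 uM final).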
ATXN viability: reduces viability in counter-screen for ATXN expression inhibitors; S2 cells (HEK-293 line with an ATXN2-luciferase reporter) viability, CellTiter-Fluor protease fluorescence, 24 h; Potency, µM (series often up to 56.7 µM), hits mostly cytotoxic; 400,000 tested, 0.49% active; further: nearly all actives have a fitted effect of over 40% in size
Large screens that a line does not name were inactive; ! = a repeat was not active. The call rests on the fitted dose curve; in most records, active means well fitted curve in the direction sought with a large enough effect; inconclusive means small, poorly fitted or top-dose-only effect, or another doubt; inactive means no such curve, though single readings can be large; an effect the other way counts as inactive or inconclusive.

C/C(=N/NS(=O)(=O)c1ccc(C)cc1C)c1c[nH]c2ccccc12	TGFb SMAD3 inh 18µM
O=C(Nc1ccc2c(c1)OCO2)c1cc(C2CCCCN2S(=O)(=O)Cc2ccccc2)on1 (centres undefined)	ATXN viability inconclusive (no result: A549 viability, Nrf2 block)
Cc1ncc(CN2CCCC(C(=O)Nc3ccc(-c4cccc(F)c4)cc3)C2)n1C (centres undefined)	TGFb SMAD3 inh inconclusive, ATXN2 expr inh inconclusive
c1ccc(CNCCCn2cnc3c(OCc4ccccc4)ncnc32)cc1	none
C[n+]1cccc(O)c1SCc1ccccc1	TGFb SMAD3 inh inconclusive, ATXN2 expr inh inconclusive, ATXN viability 14.1µM
CC1Cc2ccccc2N1C(=O)CSc1nccc(=O)[nH]1 (centres undefined)	ATXN viability inconclusive
CC(=O)N1c2ccc(S(=O)(=O)NCC3CCC(C(=O)Nc4cccc(F)c4)CC3)cc2CC1C (centres undefined)	Nrf2 block inconclusive (no result: ATXN2 expr inh, ATXN viability)
COc1ccc2nc(C(c3ccc(C)cc3)n3c(-c4ccccc4Br)nc4ccccc43)[nH]c2c1 (centres undefined)	ATXN viability inconclusive (no result: A549 viability, Nrf2 block)
COc1ccccc1C(=O)Nc1nnc(-c2ccc(F)cc2)s1	Nrf2 block inconclusive
Cc1ccc(OCC(=O)OCC(=O)NC2CCS(=O)(=O)C2)cc1C (centres undefined)	none (no result: A549 viability, Nrf2 block, ATXN2 expr inh)
CCc1ccc(C(=O)Nc2ccc(OC)c(S(=O)(=O)N3CCCCC3)c2)cc1	TGFb SMAD3 inh inconclusive, Nrf2 block 7.3µM, ATXN viability inconclusive (no result: ATXN2 expr inh)
O=C1Nc2cc(C(=O)NCCCN3CCCC3)ccc2S/C1=C/c1ccccc1F	TGFb SMAD3 inh inconclusive, ATXN viability inconclusive (no result: ATXN2 expr inh)
COc1ccc(CNC(=O)c2cnn3c(C)c(Cc4ccc(F)cc4)c(C)nc23)cc1	none (no result: Nrf2 block)
C[C@H](NCc1ccc2c(c1)nc(NC(=O)c1ccc(-c3cn[nH]c3)s1)n2CCc1ccccc1)C(C)(C)C	ATXN2 expr inh 1.9µM (no result: TGFb SMAD3 inh, A549 viability, Nrf2 block, HepG2 tox, ATXN viability)
CN(C(=O)c1ccc(NC(=O)Cc2cccc(NC(=O)C3CCCN(C(=O)CCc4ccccc4)C3)c2)cc1)C1CCCC1 (centres undefined)	TGFb SMAD3 inh inconclusive, Nrf2 block 15µM, ATXN viability inconclusive
COC(=O)C(NC(=O)c1ccco1)(Nc1cc(C)ccn1)C(F)(F)F (centres undefined)	HepG2 tox 3.16µM
O=S(=O)(NCc1ccc(F)cc1)c1ccc2[nH]c3c(c2c1)CCCCC3	TGFb SMAD3 inh inconclusive, Nrf2 block inconclusive
COc1ccc(S(=O)(=O)N2CCC[C@H]2C(=O)N2CCC[C@H]2C(=O)NCc2ccccc2)cc1C	none (no result: TGFb SMAD3 inh, A549 viability, Nrf2 block, HepG2 tox)
COc1cc(NS(=O)(=O)c2ccc(-n3cccn3)cc2)cc(OC)c1	none (no result: A549 viability, Nrf2 block, ATXN2 expr inh)
Cc1ccnc(NC(=S)NC(=O)c2ccco2)c1	Nrf2 block inconclusive
Cc1nc(-c2ccc(F)cc2)c(CC(=O)Nc2ccc(C)c(S(=O)(=O)N3CCOCC3)c2)s1	Nrf2 block 18µM
Cc1ccc(N(C(=O)CCl)C(C(=O)NC2CCCCC2)c2cccnc2)cc1C (centres undefined)	TGFb SMAD3 inh inconclusive, ATXN2 expr inh 3.2µM, ATXN viability 2.8µM
CC(C)c1ccc(CNc2nc(NCC3CC3)nc3ccsc23)cc1	TGFb SMAD3 inh inconclusive, HepG2 tox 14µM, ATXN2 expr inh inconclusive (no result: A549 viability, Nrf2 block, ATXN viability)
COc1ccc(NC(=O)CN2CCCN(S(=O)(=O)c3ccc(Br)cc3)CC2)c(OC)c1	TGFb SMAD3 inh inconclusive, A549 viability 18µM, Nrf2 block 21µM, ATXN viability inconclusive
COc1ccc(C2c3c(n(C)c4ccccc34)C(=O)N2CC(=O)Nc2ccc(Cl)cc2)cc1 (centres undefined)	TGFb SMAD3 inh 2.51µM (no result: ATXN2 expr inh, ATXN viability)
COc1cccc(NC(=O)c2oc3ccccc3c2NC(=O)c2ccc(OC(C)C)cc2)c1	none
COc1ccc(Br)cc1CN(C)CC(O)COc1ccc(Br)cc1 (centres undefined)	TGFb SMAD3 inh inconclusive, HepG2 tox 18µM, ATXN2 expr inh inconclusive
COC(=O)c1c(NC(=O)c2c(OC)cccc2OC)sc2c1C(C(=O)OC)CC2 (centres undefined)	A549 viability inconclusive, Nrf2 block 13µM
COc1ccc(C)cc1NC(=O)c1c(C(=O)Nc2cccc(C)c2C)sc2nc(C)cc(=O)n12	none
COC(=O)c1cccc(Nc2c3c(nc4ccccc24)CCC3)c1	Nrf2 block 23µM
O=C(COC(=O)c1nc(Cl)ccc1Cl)Nc1ccc(Cl)cn1	none
NC(Cc1ccccc1)c1csc(Nc2ccc(C(=O)c3ccccc3)cc2)n1 (centres undefined)	TGFb SMAD3 inh inconclusive, ATXN2 expr inh inconclusive, ATXN viability inconclusive (no result: A549 viability, Nrf2 block)
CCN(Cc1ccccc1)S(=O)(=O)c1ccc(C(=O)N(CCCN(C)C)c2nc3cc(C)cc(C)c3s2)cc1	TGFb SMAD3 inh inconclusive, A549 viability inconclusive, Nrf2 block inconclusive, ATXN2 expr inh inconclusive, ATXN viability 25µM
CCOc1ccc(CN2C(=O)c3ccccc3Sc3ccc(C(=O)NCc4ccc5c(c4)OCO5)cc32)cc1	Nrf2 block inconclusive (no result: ATXN2 expr inh, ATXN viability)
Cc1cc(Sc2nnc(N)s2)c2ccccc2n1	TGFb SMAD3 inh 7.08µM, Nrf2 block inconclusive, ATXN2 expr inh inconclusive, ATXN viability 25.1µM
CCCCC[n+]1ccn(C2=C([O-])c3ccccc3C(=O)/C2=N\S(=O)(=O)c2ccc(Cl)cc2)c1	TGFb SMAD3 inh 3.2µM, HepG2 tox 3.5µM
COc1ccc(NC(=O)c2c(C)oc3ccc(O)c(CN4CCCC(C)C4)c23)cc1Cl (centres undefined)	HepG2 tox 11.2µM (no result: TGFb SMAD3 inh, ATXN2 expr inh, ATXN viability)
Cc1ccc(S(=O)(=O)SCCCSS(=O)(=O)c2ccc(C)cc2)cc1	ATXN viability inconclusive
O=C1N/C(=C/c2ccc(N3CCOCC3)o2)C(=O)N1c1cccc(Cl)c1	TGFb SMAD3 inh 10µM
CCOC(=O)c1[nH]c(C)c(CCC(=O)N2CCN(c3cc(C)ccc3C)CC2)c1C	TGFb SMAD3 inh inconclusive, ATXN2 expr inh inconclusive (no result: Nrf2 block)
O=C(NCc1cccc(Br)c1)c1cnn(-c2ccc(F)cc2)c1-n1cccc1	TGFb SMAD3 inh inconclusive, ATXN viability inconclusive
CCCCOc1ncnc2c1[nH]c1ccc(OCC)cc12	none
COc1ccc(CCN2C(=O)CSC2=Nc2ccc(C(C)C)cc2)cc1OC	TGFb SMAD3 inh inconclusive, Nrf2 block 16µM
CCc1ccc(NC(=O)c2sc3nc(C)c(Cl)c(C)c3c2NC(=O)c2ccccc2OC)cc1	none
COc1ccc(NC(=O)CCSc2ccc(C)cc2)cc1S(=O)(=O)Nc1ccccc1Cl	Nrf2 block 23.1µM
COc1ccc(C2=Nn3c(nnc3-c3cc(OC)ccc3OC)SC2)cc1	Nrf2 block inconclusive (no result: TGFb SMAD3 inh, HepG2 tox, ATXN2 expr inh, ATXN viability)
CCOC(=O)C1=C(CN2CCCCC2)NC(=O)NC1c1cc(C)ccc1C (centres undefined)	none
Cc1ccc(NS(=O)(=O)c2cc3c4c(cccc4c2)C(=O)NC3=O)cc1C	TGFb SMAD3 inh inconclusive, Nrf2 block 15µM, ATXN2 expr inh inconclusive
CC(C)CCn1c(N)c(S(=O)(=O)c2cccs2)c2nc3ccccc3nc21	TGFb SMAD3 inh 16µM, A549 viability inconclusive, Nrf2 block inconclusive, ATXN2 expr inh 18µM, ATXN viability inconclusive
